SARS 3CLpro inh-1: SARS-CoV 3CLpro protease inhibitors, primary screen, biochemical, quenched FRET; recombinant SARS-CoV 3CLpro, quenched FRET peptide cleavage; inhibition, % at 6 µM; hit rate 0.14% among 290,000; in the data active = inhibition above about 12%
SSB-PriA inh: inhibitors of Klebsiella pneumoniae PriA binding to SSB C-terminal tail, primary screen, biochemical, AlphaScreen; PriA–SSB C-terminal tail interaction (Klebsiella pneumoniae); AlphaScreen SSBct-PriA binding, biotinylated peptide; inhibition, % at 33 µM; hit rate 0.6% among 430,000; AID 1272365, 2023; in the data active = inhibition mostly above about 37%, no sharp cut-off; inactive = mostly below about 20%;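 note: plate controls were negative control peptide for no effect and reference peptide for full effect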
BJeLR lethal: MLPCN primary cell-based screen for lethality selective to Ras in HRASV12 cells. hit rate 0.17% among 300,000. AID 1554, 2009. BJeLR (HRASV12) viability, CellTiter-Glo ATP luminescence, 48 h. inhibition, % (no concentration beside the values); in the data active = inhibition above about 50%
SARS 3CLpro inh-2: confirmation of SARS coronavirus 3C-like protease inhibitors, retest, confirmation, biochemical | shares compounds with SARS 3CLpro inh-1 | QFRET protease activity assay, 3CLpro | inhibition, % at 6 µM | hit rate 36% among 380 | AID 1879, 2009; in the data active = inhibition above about 13%
The depositor's hits bear a star. A selection: hits, their analogues and other compounds. The true share with any hit is near 0.78%.

Results for Cc1cc(=O)n2c(-c3cccc(NS(=O)(=O)c4ccc(C)s4)c3)csc2n1 ?
SSB-PriA inh: -28.0

What do the screens show for `N#Cc1cn(C2OC(CO)C(O)C2O)c2ncnc(N)c12` (stereo unspecified)?
SSB-PriA inh: -11.0

How did COC(=O)CC(C(=O)OC)N1CCN(c2ccc(F)cc2)CC1 (stereo unspecified) do in these assays?
SSB-PriA inh: -3.0

How did Cc1ccc(C2C3=C(CC(C)(C)CC3=O)Nc3onc(C)c32)cc1 (stereo unspecified) do in these assays?
SARS 3CLpro inh-1: 14.9*; SSB-PriA inh: 1.6; BJeLR lethal: -8.7; SARS 3CLpro inh-2: -3.5

How did CC(=NNC(=S)N1CCN(c2ccccn2)CC1)c1ccccn1 do in these assays?
SSB-PriA inh: 1.3

What do the screens show for `N#Cc1c(-c2ccccc2)nc(SCC(=O)Nc2ccc(OC(F)(F)Cl)cc2)[nH]c1=O`?
SARS 3CLpro inh-1: 16.2*; SSB-PriA inh: -6.3; BJeLR lethal: 7.3; SARS 3CLpro inh-2: 0.5

What do the screens show for `CCOC(=O)c1c(C)n(S(=O)(=O)c2ccc(C)cc2)c2ccc(O)c(C(=O)O)c12`?
SARS 3CLpro inh-1: 13.0*; SSB-PriA inh: 4.8; BJeLR lethal: -0.7; SARS 3CLpro inh-2: 1.3

How did Cc1ccc(NC(CNS(=O)(=O)c2ccc(Cl)cc2)c2ccccc2)cc1 (stereo unspecified) do in these assays?
SARS 3CLpro inh-1: 13.0*; SSB-PriA inh: 35.8; BJeLR lethal: 5.5; SARS 3CLpro inh-2: 7.7

How did O=c1cc[nH]c2c1ccc1c(=O)cc[nH]c12 do in these assays?
SARS 3CLpro inh-1: -3.7; SSB-PriA inh: 2.6; BJeLR lethal: 7.9

How did CN(Cc1ccc(F)cc1)S(=O)(=O)c1nnc(NC(=O)c2ccccc2Br)s1 do in these assays?
SARS 3CLpro inh-1: 12.7*; SSB-PriA inh: 2.9; BJeLR lethal: -8.9; SARS 3CLpro inh-2: 2.3

What do the screens show for `O=C(c1ccco1)N(Cc1cccc([N+](=O)[O-])c1)c1ccc(Br)cc1`?
SARS 3CLpro inh-1: 5.3; SSB-PriA inh: 18.3; BJeLR lethal: -4.5

How did Cc1nc(-c2ccccc2Cl)sc1CNC(=O)Cn1cnc2ccccc21 do in these assays?
SSB-PriA inh: -3.0

What do the screens show for `O=C(NCc1ccc(F)cc1)Nc1nc2c(s1)C(=O)NCCC2`?
SSB-PriA inh: 6.0

How did C[C@@H]1NC(=O)c2cc([N+](=O)[O-])cc(I)c2NCCCC[C@@H](C(N)=O)NC(=O)[C@H](CC(N)=O)NC1=O do in these assays?
SARS 3CLpro inh-1: 14.5*; SSB-PriA inh: 6.4; SARS 3CLpro inh-2: 5.6

Results for CC(C)(C)OC(=O)[C@H](Cc1ccccc1)NC(=O)c1[nH]cnc1C(=O)N[C@@H](Cc1ccccc1)C(=O)OCc1ccccc1 ?
SARS 3CLpro inh-1: 12.7*; SSB-PriA inh: -1.5; BJeLR lethal: 6.1; SARS 3CLpro inh-2: 4.8

What do the screens show for `O=C1/C(=C/c2cccc(Cl)c2)SC(=S)N1CCC(=O)N1CCCCC1CCO` (stereo unspecified)?
SARS 3CLpro inh-1: 13.9*; SSB-PriA inh: -12.0; BJeLR lethal: -2.7; SARS 3CLpro inh-2: 2.8

Results for COc1ccc(N/C=C/C(=O)c2ccc(OC)c(OC)c2)cc1 ?
SARS 3CLpro inh-1: 5.8; SSB-PriA inh: 3.6; BJeLR lethal: -0.6

What do the screens show for `O=C(CSc1cccc2cccnc12)NN=Cc1ccncc1`?
SSB-PriA inh: 4.0

How did Cc1ccc(C(=O)N2CCN(c3nccn3C)CC2)cc1C do in these assays?
SSB-PriA inh: 16.0

Results for O=C(NCCOc1ccccc1)NCC1(c2ccc(F)cc2)CC1 ?
SSB-PriA inh: -23.0

Results for Cc1csc(CN2CCN(C(=O)COc3ccc(Cl)cc3Cl)CC2)n1 ?
SSB-PriA inh: -12.0

What do the screens show for `CCc1sc(C(=O)Nc2nc(-c3ccccn3)cs2)cc1C`?
SSB-PriA inh: 13.0

Results for Fc1cc(F)c2nc(N3CCN(c4nc5c(F)cc(F)cc5s4)CC3)sc2c1 ?
SSB-PriA inh: -12.0

How did COc1ccc(C(=O)/C=C/c2ccc(OC)c(OC)c2)c(OC(=O)c2ccco2)c1 do in these assays?
SSB-PriA inh: 6.0

How did COC(=O)c1cc(-c2ccccc2)sc1N do in these assays?
SARS 3CLpro inh-1: 51.2*; SSB-PriA inh: -5.1; BJeLR lethal: 1.4; SARS 3CLpro inh-2: 3.5

What do the screens show for `CCOC(=O)c1ccc(NC(=O)c2ccc(-c3nc4ccccc4s3)s2)cc1`?
SSB-PriA inh: -1.0

What do the screens show for `CCN(c1ccccc1)S(=O)(=O)c1nnc(NC(=O)c2ccccc2OC)s1`?
SARS 3CLpro inh-1: 12.7*; SSB-PriA inh: -10.6; BJeLR lethal: 4.5; SARS 3CLpro inh-2: 6.1

Results for Cc1ccc(C(=O)ON=Cc2ccc(N3CCOCC3)c([N+](=O)[O-])c2)cc1 ?
SSB-PriA inh: 15.3

Results for CC(C)(C)c1ccc(NC(=O)CSc2n[nH]c(=O)n2-c2cccnc2)cc1 ?
SARS 3CLpro inh-1: 12.2*; SSB-PriA inh: 3.3; BJeLR lethal: 9.6; SARS 3CLpro inh-2: -3.2

What do the screens show for `CCCOc1ccc(-c2noc(Cc3nc(-c4cccs4)cs3)n2)cc1`?
SSB-PriA inh: -42.0

Results for CCOc1ccc(N(CC(=O)Nc2ccc(CC)cc2)S(=O)(=O)c2c(C)[nH]c(=O)[nH]c2=O)cc1 ?
SARS 3CLpro inh-1: 14.5*; SSB-PriA inh: -1.4; BJeLR lethal: 1.1; SARS 3CLpro inh-2: -2.0

Results for Cc1cc(NC(=O)c2ccc(S(=O)(=O)N3CCc4ccccc4C3)cc2)no1 ?
SSB-PriA inh: -7.0

What do the screens show for `CCCCOc1ccc(C(=O)Oc2cccnc2)cc1`?
SARS 3CLpro inh-1: 19.3*; SSB-PriA inh: 1.6; BJeLR lethal: -9.4; SARS 3CLpro inh-2: 14.1*

What do the screens show for `COc1cccc(C(=O)N2CCN(CC(O)C3CC3)CC2)c1OC` (stereo unspecified)?
SSB-PriA inh: -14.0

Results for CCOc1ccc(NC(=S)NNc2nc(N3CCCC3)nc(N3CCCC3)n2)cc1 ?
SSB-PriA inh: 8.0

What do the screens show for `CNC(=O)c1coc(N)n1`?
SSB-PriA inh: -6.0

What do the screens show for `O=C(CSc1ccc(NC(=O)C2CC2)nn1)Nc1ccc(C(F)(F)F)cc1`?
SSB-PriA inh: -2.0

What do the screens show for `CC(=NNC(=O)c1ccc(NN=C(C)c2ccncc2)cc1)c1ccncc1`?
SSB-PriA inh: 1.0

How did Cc1cc(Nc2ccc(Cl)cc2)c2c([N+](=O)[O-])ccc(C)c2n1 do in these assays?
SSB-PriA inh: 55.6

How did NC(=O)CCn1c(C(=O)c2cc(Cl)c(N)c(Cl)c2)c2ccccc2[n+]1[O-] do in these assays?
SARS 3CLpro inh-1: 29.8*; SSB-PriA inh: -4.9; BJeLR lethal: 3.6; SARS 3CLpro inh-2: 35.0*

Results for Cc1ccc(-n2ncc3c(=O)[nH]c(-n4nc(C)cc4NC(=O)COc4ccccc4F)nc32)cc1 ?
SSB-PriA inh: -13.0

Screening data as filed in PubChem.
